Results on seven compounds are retold here after PubChem BioAssay (EPA / NIEHS).

Several values for one entry are separate records, joined by “and”; a condition that tells them apart may be missing. Equal entries are not always repeated. Records with an inconclusive call do not appear. Activity calls are given as the source filed them. How the source made its calls, unless noted: active means hit-call score of the fitted dose curve at least 0.9, where 1 is the maximum; inactive means score below 0.9.

The target of test [1] is human RAR-related Orphan Receptor gamma (RORg), RORC (gene 6097) (UniProt P51449). Description: ATG_RORg_TRANS: Attagene TRANS-FACTORIAL HepG2 Assay for human RAR-related Orphan Receptor gamma (RORg) (AID 2283011; active means hit-call score of the fitted dose curve at least 0.9, where 1 is the maximum). In a few lines: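 Readout: reporter transcript induction (RT-PCR, fluorescent primer extension, capillary electrophoresis) after 24 h compound exposure of transiently transfected HepG2 cells carrying a RORg-Gal4 chimera and GAL4-UAS reporters; DMSO served as baseline, with increasing signal fitted.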
Chain of human RAR-related Orphan Receptor gamma (RORg), RORC (gene 6097) (P51449 whole entry, looked up, the tested form may be a part): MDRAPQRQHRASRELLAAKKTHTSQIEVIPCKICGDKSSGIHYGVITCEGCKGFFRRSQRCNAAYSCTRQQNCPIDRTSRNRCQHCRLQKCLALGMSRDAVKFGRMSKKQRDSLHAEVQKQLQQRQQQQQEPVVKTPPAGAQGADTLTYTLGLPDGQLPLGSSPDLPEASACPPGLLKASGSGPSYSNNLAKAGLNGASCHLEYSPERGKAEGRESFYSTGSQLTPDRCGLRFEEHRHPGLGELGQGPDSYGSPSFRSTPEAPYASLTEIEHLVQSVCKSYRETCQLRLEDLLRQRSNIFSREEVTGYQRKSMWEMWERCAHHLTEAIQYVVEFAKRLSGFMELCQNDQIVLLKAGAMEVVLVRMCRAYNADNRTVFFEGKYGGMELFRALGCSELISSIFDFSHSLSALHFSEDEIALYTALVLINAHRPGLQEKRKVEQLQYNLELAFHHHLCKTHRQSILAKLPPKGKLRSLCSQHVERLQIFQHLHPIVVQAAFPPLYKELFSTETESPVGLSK

Test [2] deals with human Thyroid Receptor alpha (THRa1), THRA (gene 7067) (UniProt P10827). Description: ATG_THRa1_TRANS: Attagene TRANS-FACTORIAL HepG2 Assay for human Thyroid Receptor alpha (THRa1) (AID 2283014; active means hit-call score of the fitted dose curve at least 0.9, where 1 is the maximum). In a few lines:
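HepG2 cells transiently transfected with multiplexed GAL4-UAS reporter units for exogenous chimeric THRa1-Gal4; reporter mRNA measured 24 h after dosing by RT-PCR, 6-FAM labelling, HpaI digestion and capillary electrophoresis. Gain-of-signal fitted versus DMSO baseline.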

Read-out in test [3]: E-selectin (Homo sapiens) (UniProt P16581)
Description: BSK_3C_Eselectin: BioMAP Diversity Plus: 3C Assay for Eselectin Biomarker Activity (AID 2283015).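 On outcome: cell surface E-selectin protein quantified by ELISA 24 h after dosing.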 To be noted: primary human endothelial cells (HUVEC); actives raise or lower the signal. An outline of the steps: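 Primary human umbilical vein endothelial cells (3C system) were dosed with chemical and cell-surface E-selectin measured by ELISA 24 h later. Bidirectional curve fitting used DMSO as negative control and baseline.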

Read-out in test [4]: Interleukin-1 alpha (IL1a), IL1A (gene 3552)
Description: BSK_BE3C_IL1a: BioMAP Diversity Plus: BE3C Assay for Interleukin-1 alpha (IL1a) Biomarker Activity (AID 2283016). To be noted: primary human bronchial epithelial cells; actives raise or lower the signal. In a few lines: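 Cultures of primary human bronchial epithelial cells receive test chemical. After 24 h, IL-1a is quantified by ELISA, while parallel wells are fixed in TCA and SRB-stained for total protein. Changes in either direction are fitted relative to DMSO.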

Read-out in test [5]: Monocyte Chemoattractant Protein-1 (MCP1), CCL2 (gene 6347)
Description: BSK_3C_MCP1: BioMAP Diversity Plus: 3C Assay for Monocyte Chemoattractant Protein-1 (MCP1) Biomarker Activity (AID 2283017). The note with it: primary human endothelial cells (HUVEC); actives raise or lower the signal. An outline of the steps: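 Primary human umbilical vein endothelial cells (3C system) were exposed to test chemical for 24 h, after which MCP-1 was quantified by ELISA. Activity was fitted bidirectionally against DMSO as negative control and baseline.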

Read-out in test [6]: Human Leukocyte Antigen - DR isotype (HLADR), HLA-DRA (gene 3122)
Description: BSK_3C_HLADR: BioMAP Diversity Plus: 3C Assay for Human Leukocyte Antigen - DR isotype (HLADR) Biomarker Activity (AID 2283019).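 On outcome: ELISA of cell-surface HLA-DR on HUVEC 24 h after dosing.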 The note with it: primary human endothelial cells (HUVEC); actives raise or lower the signal. In a few lines:
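Primary human umbilical vein endothelial cells (3C system) were dosed with compound and cell-surface HLA-DR was quantified by ELISA at 24 h. Activity was fitted bidirectionally against DMSO as negative control and baseline.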

Read-out in test [7]: Interleukin-8 (IL8), CXCL8 (gene 3576)
Nature of the test: BSK_3C_IL8: BioMAP Diversity Plus: 3C Assay for Interleukin-8 (IL8) Biomarker Activity (AID 2283020). To be noted: primary human endothelial cells (HUVEC); actives raise or lower the signal. In a few lines:
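Human vascular endothelial cells (umbilical vein) in the 3C system; IL-8 level detected by ELISA at 24 h post-dose, with DMSO as baseline.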

Read-out in test [8]: Monokine induced gamma interferon (MIG), CXCL9 (gene 4283)
Description: BSK_3C_MIG: BioMAP Diversity Plus: 3C Assay for Monokine induced gamma interferon (MIG) Biomarker Activity (AID 2283021). To be noted: primary human endothelial cells (HUVEC); actives raise or lower the signal. An outline of the steps: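 After 24 h of treatment, human umbilical vein endothelial cultures (3C system) had their MIG biomarker level determined by ELISA, with DMSO serving as negative control.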

Test [9] in a line: BSK_3C_SRB: Viability Assessment in the BioMAP Diversity Plus: 3C Assay (AID 2283023).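 Further: fitted both ways against DMSO so a hit may be signal rise or drop.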 The note with it: primary human endothelial cells (HUVEC). An outline of the steps:
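Primary human umbilical vein endothelial cells in the 3C system were read 24 h after compound dosing. Total protein was stained with 0.1% sulforhodamine B after 10% TCA fixation and read at 560 nm, with bidirectional fitting against DMSO as baseline.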

Read-out in test [10]: Matrix Metallopeptidase 1 (MMP1), MMP1 (gene 4312)
Nature of the test: BSK_BE3C_MMP1: BioMAP Diversity Plus: BE3C Assay for Matrix Metallopeptidase 1 (MMP1) Biomarker Activity (AID 2283024). The note with it: primary human bronchial epithelial cells; actives raise or lower the signal. An outline of the steps: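 Dose cells, wait 24 h, run MMP1 ELISA; cells are human bronchial epithelial primaries. Both increases and decreases relative to DMSO counted.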

Test [11] is described as follows: BSK_3C_Vis: BioMAP Diversity Plus: 3C Assay for Morphology Visualization (AID 2283025).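 Further: fitted both ways so gain or loss versus DMSO counts.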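 On AC50: light microscopy image of cell morphology used as background control.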 To be noted: primary human endothelial cells (HUVEC). An outline of the steps:
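Endothelial cells from human umbilical vein were treated with test chemicals for 24 h and inspected by light microscopy for changes in cell conformation.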

Read-out in test [12]: Pselectin, SELP (gene 6403)
Nature of the test: BSK_4H_Pselectin: BioMAP Diversity Plus: 4H Assay for Pselectin Biomarker Activity (AID 2283026). To be noted: primary human endothelial cells (HUVEC); actives raise or lower the signal. In a few lines: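 Human vascular endothelium from umbilical vein; P-selectin measured by ELISA at 24 h post-dose, with cytotoxicity checked by sulforhodamine B total-protein staining in parallel cultures (0.1% SRB after 10% TCA fixation, read at 560 nm).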

Test [13] in a line: BSK_4H_SRB: Viability Assessment in the BioMAP Diversity Plus: 4H Assay (AID 2283027).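 Further: cells exposed to compound for 24 h before staining.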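 On AC50: curves fitted both ways versus DMSO so AC50 may be loss or gain.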 The note with it: primary human endothelial cells (HUVEC). In a few lines:
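Absorbance at 560 nm of SRB-stained total protein served as the viability read-out in confluent primary human umbilical vein endothelium 24 h after chemical treatment. Curves were fitted bidirectionally against DMSO as negative control.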

Test [14] is described as follows: BSK_BE3C_SRB: Viability Assessment in the BioMAP Diversity Plus: BE3C Assay (AID 2283028).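 On AC50: fitted both ways so AC50 may mark signal gain or loss versus DMSO.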 To be noted: primary human bronchial epithelial cells. In a few lines: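 Human primary bronchial epithelial cells were exposed to test chemicals for 24 h. Total protein in parallel cultures was then measured by staining with 0.1% sulforhodamine B after 10% TCA fixation, with absorbance read at 560 nm. Activity was fitted bidirectionally against DMSO.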

Read-out in test [15]: Thrombomodulin, THBD (gene 7056)
Description: BSK_3C_Thrombomodulin: BioMAP Diversity Plus: 3C Assay for Thrombomodulin Biomarker Activity (AID 2283029). To be noted: primary human endothelial cells (HUVEC); actives raise or lower the signal. An outline of the steps:
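Thrombomodulin ELISA, human primary HUVEC, 24 h post-dose; data fitted in both directions relative to DMSO.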

The target of test [16] is Retinoic acid receptor RXR-alpha (Homo sapiens) (UniProt P19793). Description: ATG_RXRa_TRANS: Attagene TRANS-FACTORIAL HepG2 Assay for human Retinoid X Receptor alpha (RXRa) (AID 2283012; active means hit-call score of the fitted dose curve at least 0.9, where 1 is the maximum). An outline of the steps: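 Cells (HepG2) carried transiently transfected GAL4-responsive reporter units. Following a 24 h chemical incubation, reporter mRNA induction was read via RT-PCR fragment analysis; DMSO served as negative control and baseline.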
Chain of Retinoic acid receptor RXR-alpha (Homo sapiens) (P19793 whole entry, looked up, the tested form may be a part): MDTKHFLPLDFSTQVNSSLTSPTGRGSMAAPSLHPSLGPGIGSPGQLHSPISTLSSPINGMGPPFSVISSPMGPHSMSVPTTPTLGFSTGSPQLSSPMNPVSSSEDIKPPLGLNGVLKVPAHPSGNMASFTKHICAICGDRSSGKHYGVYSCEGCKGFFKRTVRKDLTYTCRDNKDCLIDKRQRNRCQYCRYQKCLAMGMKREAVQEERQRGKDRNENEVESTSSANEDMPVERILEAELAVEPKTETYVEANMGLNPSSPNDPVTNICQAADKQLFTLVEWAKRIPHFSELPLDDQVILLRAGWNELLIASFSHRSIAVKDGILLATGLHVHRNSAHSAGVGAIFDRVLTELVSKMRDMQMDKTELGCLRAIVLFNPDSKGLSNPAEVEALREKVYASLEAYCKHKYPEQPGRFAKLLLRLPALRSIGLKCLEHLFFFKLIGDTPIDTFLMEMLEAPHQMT

In test [17] the target is human Retinoid X Receptor beta (RXRb), RXRB (gene 6257) (UniProt P28702). Nature of the test: ATG_RXRb_TRANS: Attagene TRANS-FACTORIAL HepG2 Assay for human Retinoid X Receptor beta (RXRb) (AID 2283013; active means hit-call score of the fitted dose curve at least 0.9, where 1 is the maximum). An outline of the steps: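 Multiplexed TRANS reporter assay in HepG2; 24 h dosing; reporter mRNA by RT-PCR/CE fluorescence; gain-of-signal relative to DMSO.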
Chain of human Retinoid X Receptor beta (RXRb), RXRB (gene 6257) (P28702 whole entry, looked up): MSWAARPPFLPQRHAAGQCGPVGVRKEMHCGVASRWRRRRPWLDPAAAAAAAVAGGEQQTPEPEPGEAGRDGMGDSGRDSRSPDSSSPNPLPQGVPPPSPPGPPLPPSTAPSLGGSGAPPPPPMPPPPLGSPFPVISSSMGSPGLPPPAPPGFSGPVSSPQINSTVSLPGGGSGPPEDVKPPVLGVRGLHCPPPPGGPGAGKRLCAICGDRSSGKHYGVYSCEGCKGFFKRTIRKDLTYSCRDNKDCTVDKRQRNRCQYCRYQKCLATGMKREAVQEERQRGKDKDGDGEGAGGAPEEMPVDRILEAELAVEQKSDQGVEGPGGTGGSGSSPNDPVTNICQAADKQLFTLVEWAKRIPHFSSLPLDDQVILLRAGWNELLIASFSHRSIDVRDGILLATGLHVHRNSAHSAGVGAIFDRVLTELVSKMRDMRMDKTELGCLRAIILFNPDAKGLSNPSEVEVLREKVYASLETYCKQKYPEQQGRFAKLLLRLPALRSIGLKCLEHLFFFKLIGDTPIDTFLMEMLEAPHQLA
Test [18] deals with human Vitamin D Receptor (VDR), VDR (gene 7421) (UniProt P11473). Nature of the test: ATG_VDR_TRANS: Attagene TRANS-FACTORIAL HepG2 Assay for human Vitamin D Receptor (VDR) (AID 2283022; active means hit-call score of the fitted dose curve at least 0.9, where 1 is the maximum). In a few lines:
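HepG2 cells were transiently transfected with multiple GAL4-UAS reporter units, so signal reflects exogenous chimeric receptor-Gal4 activity. After 24 h compound exposure, reporter mRNA was measured by RT-PCR, fluorescent labelling and capillary electrophoresis, fitted for gain of signal versus DMSO.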

For test [19], the target named is human Retinoic Acid Receptor gamma (RARg), RARG (gene 5916) (UniProt P13631). Description: ATG_RARg_TRANS: Attagene TRANS-FACTORIAL HepG2 Assay for human Retinoic Acid Receptor gamma (RARg) (AID 2283009; active means hit-call score of the fitted dose curve at least 0.9, where 1 is the maximum). An outline of the steps: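 HepG2, RARg-GAL4 TRANS system, 24 h exposure; reporter mRNA by RT-PCR + CE fluorescence; increase over DMSO.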
Chain of human Retinoic Acid Receptor gamma (RARg), RARG (gene 5916) (P13631 whole entry, looked up, the tested form may be a part): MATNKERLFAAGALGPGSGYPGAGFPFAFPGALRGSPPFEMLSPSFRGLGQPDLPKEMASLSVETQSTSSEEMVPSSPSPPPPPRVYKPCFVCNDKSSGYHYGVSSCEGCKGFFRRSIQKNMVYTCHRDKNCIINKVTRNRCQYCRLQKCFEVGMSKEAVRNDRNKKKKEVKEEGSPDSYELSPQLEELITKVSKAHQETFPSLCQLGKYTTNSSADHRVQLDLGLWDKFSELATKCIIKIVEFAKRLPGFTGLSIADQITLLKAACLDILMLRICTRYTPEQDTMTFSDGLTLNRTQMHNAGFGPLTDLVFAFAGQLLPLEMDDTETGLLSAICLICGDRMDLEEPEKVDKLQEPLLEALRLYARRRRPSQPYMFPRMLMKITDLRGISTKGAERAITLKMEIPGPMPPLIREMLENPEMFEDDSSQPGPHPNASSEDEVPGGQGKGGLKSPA
Read-out in test [20]: Monocyte Chemoattractant Protein-1 (MCP1), CCL2 (gene 6347)
Description: BSK_4H_MCP1: BioMAP Diversity Plus: 4H Assay for Monocyte Chemoattractant Protein-1 (MCP1) Biomarker Activity (AID 2283018). To be noted: primary human endothelial cells (HUVEC); actives raise or lower the signal. An outline of the steps: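 Readout: MCP-1 ELISA on compound-treated HUVEC, sampled 24 h post-dosing. Baseline and negative control DMSO; bidirectional fit. Overt toxicity checked alongside by sulforhodamine B protein staining at time of biomarker measurement.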

Chain of human Thyroid Receptor alpha (THRa1), THRA (gene 7067) (P10827 whole entry, looked up, the tested form may be a part): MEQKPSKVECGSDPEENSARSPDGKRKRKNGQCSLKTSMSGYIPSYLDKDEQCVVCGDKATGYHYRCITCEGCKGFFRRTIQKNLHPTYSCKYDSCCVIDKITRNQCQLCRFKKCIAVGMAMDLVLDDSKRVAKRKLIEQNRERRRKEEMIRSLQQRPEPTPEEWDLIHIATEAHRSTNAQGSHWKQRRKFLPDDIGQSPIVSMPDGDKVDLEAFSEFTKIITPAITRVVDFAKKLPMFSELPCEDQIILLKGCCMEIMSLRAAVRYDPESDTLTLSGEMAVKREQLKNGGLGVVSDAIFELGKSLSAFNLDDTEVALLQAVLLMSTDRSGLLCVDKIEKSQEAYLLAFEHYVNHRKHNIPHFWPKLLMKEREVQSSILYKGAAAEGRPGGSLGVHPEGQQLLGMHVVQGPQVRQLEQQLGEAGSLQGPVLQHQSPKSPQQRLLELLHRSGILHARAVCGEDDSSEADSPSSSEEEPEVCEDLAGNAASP
Chain of E-selectin (Homo sapiens) (P16581 whole entry, looked up): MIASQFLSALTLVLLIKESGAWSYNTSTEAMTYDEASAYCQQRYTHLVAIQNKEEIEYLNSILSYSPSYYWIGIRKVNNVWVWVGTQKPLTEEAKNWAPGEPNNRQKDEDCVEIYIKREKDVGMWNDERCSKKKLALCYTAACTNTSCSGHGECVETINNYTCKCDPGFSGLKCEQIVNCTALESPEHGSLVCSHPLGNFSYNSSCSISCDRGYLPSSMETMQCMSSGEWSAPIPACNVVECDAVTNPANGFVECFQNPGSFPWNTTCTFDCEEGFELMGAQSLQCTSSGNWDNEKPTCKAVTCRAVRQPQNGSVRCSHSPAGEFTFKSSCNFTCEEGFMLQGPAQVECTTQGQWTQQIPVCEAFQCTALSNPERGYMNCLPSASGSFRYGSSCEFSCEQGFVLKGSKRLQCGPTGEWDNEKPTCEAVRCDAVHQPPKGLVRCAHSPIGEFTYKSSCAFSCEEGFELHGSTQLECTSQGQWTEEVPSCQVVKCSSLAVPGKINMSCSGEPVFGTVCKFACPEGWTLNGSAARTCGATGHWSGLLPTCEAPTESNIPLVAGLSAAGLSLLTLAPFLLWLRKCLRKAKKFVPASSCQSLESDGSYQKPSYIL
Chain of human Vitamin D Receptor (VDR), VDR (gene 7421) (P11473 whole entry, looked up, the tested form may be a part): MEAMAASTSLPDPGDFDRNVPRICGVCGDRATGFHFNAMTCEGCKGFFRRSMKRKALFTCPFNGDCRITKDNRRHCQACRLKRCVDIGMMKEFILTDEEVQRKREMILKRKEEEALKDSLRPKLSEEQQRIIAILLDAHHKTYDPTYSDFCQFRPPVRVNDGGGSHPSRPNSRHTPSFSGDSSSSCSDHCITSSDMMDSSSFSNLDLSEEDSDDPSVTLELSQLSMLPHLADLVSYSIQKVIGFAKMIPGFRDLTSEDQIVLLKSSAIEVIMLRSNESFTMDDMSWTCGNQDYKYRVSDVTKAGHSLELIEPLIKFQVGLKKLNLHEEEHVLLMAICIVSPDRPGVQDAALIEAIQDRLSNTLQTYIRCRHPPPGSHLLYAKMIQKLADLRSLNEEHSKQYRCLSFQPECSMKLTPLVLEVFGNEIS

`CCOc1cc(Oc2ccc(C(F)(F)F)cc2Cl)ccc1[N+](=O)[O-]`: the outcome in test [1], in test [2], in test [3], in [4], in test [5] and in [7] was inactive. Also, the result in [8], in test [11], in [12] and in test [13] was inactive. For the same compound, the concentration at half-maximal activity (AC50) is 3.32 µM (active) in test [6]; 14.1 µM (active) in test [9]; 7.63 µM (active) in test [10]; 6.77 µM (active) in test [14]; 4.94 µM (active) in test [15].
In the case of `N#Cc1cc(Br)c(O)c(Br)c1`, the compound was classed as inactive in test [16], in [17], in test [2], in test [3], in test [4] and in test [5]. For the same compound, the outcome in test [7], in [8], in test [10], in test [11], in test [14] and in [15] was inactive. Further, the AC50 was 28 µM (active) in test [6], 20 µM (active) in [9], 16.5 µM (active) in test [12] and 19 µM (active) in test [13].
In the case of `COc1ccc(C(c2ccc(OC)cc2)C(Cl)(Cl)Cl)cc1`, the compound was classed as inactive in [1], in test [16], in test [17], in [2], in [4] and in test [8]. In addition, the outcome in [18] and in test [15] was inactive. For the same compound, the AC50 was 25.6 µM (active) in test [3]; 26.4 µM (active) in test [5]; 25.8 µM (active) in [6]; 24.9 µM (active) in [7]; 20.1 µM (active) in [9]; 6.22 µM (active) in test [10]. For the same compound, the half-maximal activity concentration (AC50) in test [11] was 15.2 µM (active); in [12], 33.4 µM (active); in test [13], 26.9 µM (active); in test [14] it was 19.4 µM (active).
In the case of `Cc1c(F)c(F)c(COC(=O)C2C(/C=C(\Cl)C(F)(F)F)C2(C)C)c(F)c1F` (stereo unspecified), the call in test [19], in test [17], in test [4], in test [5], in test [7] and in test [8] was inactive. Besides, the compound was called inactive in test [18], in test [10], in [12], in test [13] and in test [15]. In addition, the AC50 in [3] is 12 µM (active); in test [6], 14.8 µM (active); in test [9], 13.7 µM (active); in [11] it was 9.8 µM (active).
`COC(=O)C=C(C)OP(=O)(OC)OC`: the compound was classed as inactive in test [1], in test [16], in test [17], in test [2], in test [3] and in test [4]. Also, the outcome in test [5], in test [6], in test [7], in [8], in test [9] and in test [10] was inactive. In addition, the outcome in test [11], in test [12], in test [13], in test [14] and in [15] was inactive.
Turning to `Oc1ccccc1-c1ccccc1`, the compound was called inactive in test [1], in [16], in [2], in [3], in test [4] and in test [5]. In addition, the result in [20], in test [6], in [7], in [8], in test [18] and in test [9] was inactive. The outcome in [10], in test [11], in test [12], in test [13], in [14] and in test [15] was inactive. The AC50 in [17] is 56.3 µM (active) and 26.8 µM (active).
For the compound `C=CCC1=C(C)[C@@H](OC(=O)[C@@H]2[C@@H](C=C(C)C)C2(C)C)CC1=O`, the compound was classed as inactive in test [19], in [16], in test [4], in test [8], in test [18] and in [10]. For the same compound, the result in test [15] was inactive. The AC50 in [3] was 31.2 µM (active); in [5] it was 32 µM (active); in [6] it was 34.4 µM (active); in test [7], 35.4 µM (active); in test [9], 25.8 µM (active); in test [11], 13.7 µM (active). In addition, the concentration at half-maximal activity (AC50) is 31.6 µM (active) in [12], 30.2 µM (active) in [13] and 18.8 µM (active) in [14].
